Whole data set: some 33,000 sequences, median “E-score (-0.5 to 0.5)” near -0.0059, cut for the highest 2% near 0.26. This is one part of a sample in which the highest values are shown more often than they occur.
target: T1, Cin5 (UniProt P40917); experiment: PBM E-score (8-mer binding enrichment) (E-score (-0.5 to 0.5)); higher = stronger / more preferred TF binding; conditions: protein concentration: 100 nM; construct: GST-full length
T1 sequence: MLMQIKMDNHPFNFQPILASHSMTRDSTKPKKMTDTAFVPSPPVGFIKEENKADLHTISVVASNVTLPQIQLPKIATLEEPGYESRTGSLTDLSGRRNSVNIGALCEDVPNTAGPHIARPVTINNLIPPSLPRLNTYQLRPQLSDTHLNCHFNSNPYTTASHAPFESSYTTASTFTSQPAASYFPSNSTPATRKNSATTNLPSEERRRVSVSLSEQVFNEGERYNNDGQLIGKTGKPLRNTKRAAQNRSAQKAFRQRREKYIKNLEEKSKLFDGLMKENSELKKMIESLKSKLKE
Procedure: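 Universal 'all 10-mer' protein binding microarrays (Agilent AMADID 015681) probed with GST-tagged S. cerevisiae TFs (full-length or DBD) made by in vitro transcription/translation (PURExpress), about 100-200 nM. Bound TF was detected with fluorescent anti-GST. Each ungapped 8-mer (which stands for itself and its reverse complement) is scored by the PBM enrichment score (E-score), a modified Wilcoxon-Mann-Whitney statistic from -0.5 to +0.5, computed with the Universal PBM Analysis Suite. Scale: above 0.35 generally sequence-specific binding.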

Row | Sequence | PBM E-score
1 | CCCGCGCG | 0.138
2 | AATTACAG | 0.107
3 | GTGCCGTA | 0.0613
4 | ATAGTAAT | 0.358
5 | AAATTCCA | 0.295
6 | ACACGCCT | -0.127
7 | CACTGGGC | -0.14
8 | TACTGCCA | 0.0854
9 | TAAGCGAA | 0.275
10 | AGTATTCA | 0.165
11 | AATATAAT | 0.177
12 | TAAATGAA | 0.129
13 | GGTCCTAA | -0.143
14 | ATGACGCA | 0.195
15 | AATGCTTA | 0.276
16 | AGCCCCAG | -0.0735
17 | TGATAAAA | 0.0968
18 | ATTATGTA | 0.42
19 | AAAGCTGA | -0.056
20 | ATGATTAC | 0.362
21 | CGTGTTGA | -0.0277
22 | ACTATATC | 0.214
23 | CTAACGAA | -0.0791
24 | AAATACTA | 0.112
25 | GTTCGACA | 0.0859

Row | Sequence | PBM E-score
26 | CCTTTAAG | -0.107
27 | CAATACAA | 0.308
28 | ATCGTAAG | 0.159
29 | ATATATTC | 0.248
30 | ACCGCGCA | 0.151
31 | GACGCTTA | -0.059
32 | GCACATAA | 0.0702
33 | CTACGAAA | -0.0568
34 | AAATCCAG | 0.13
35 | CATTTTAA | 0.0885
36 | CCAGTTAA | 0.134
37 | GAACGTCA | -0.161
38 | AACAGACA | 0.32
39 | TACTCCTA | 0.066
40 | GACAGACA | 0.16
41 | TCTGCACA | -0.00335
42 | CAAACTCG | 0.0562
43 | GATGAGTA | 0.152
44 | GCATTAAA | 0.0586
45 | GAAATCAC | 0.149
46 | ACTAATCG | 0.355
47 | AAGGCACC | -0.0903
48 | TAGTAAAA | 0.137
49 | ATGAATAA | 0.142
50 | TTAATAAA | 0.287

Row | Sequence | PBM E-score
51 | AGGGCACG | -0.206
52 | CCTACAGG | -0.33
53 | CATATTTC | 0.0909
54 | GTGCAAAA | -0.037
55 | ACTTATCA | 0.0834
56 | GAAATATC | 0.111
57 | GATTATGA | 0.291
58 | ATACCATG | 0.0359
59 | CGTGGAAA | 0.28
60 | AGAGATCT | -0.171
61 | AGGGTGCA | -0.148
62 | GAAACGCC | 0.114
63 | CTAAACTC | -0.0293
64 | ATCGGTGA | 0.103
65 | GCTGGGCA | -0.142
66 | CCCTATGC | 0.0135
67 | TATCTCCA | 0.112
68 | GAATCCGA | 0.0296
69 | AAGATGGA | 0.109
70 | CACGTCGC | -0.119
71 | TATAATGA | 0.21
72 | CGAGCTCG | 0.0762
73 | CTGATAAC | -0.054
74 | CGGTGGTC | -0.098
75 | ATGTAATA | 0.361

Row | Sequence | PBM E-score
76 | ACATGTAA | 0.168
77 | GTAATTTA | 0.27
78 | GACCTTCC | -0.147
79 | CATATATC | 0.102
80 | CGTGCGGC | -0.139
81 | TATATATA | 0.369
82 | CAGTCAGC | -0.0612
83 | AATTGTGC | 0.124
84 | ACGGAACA | 0.2
85 | CTTACCGA | 0.0713
86 | TTAACTAA | 0.343
87 | CTAGATAA | 0.0277
88 | GAACCCAC | 0.121
89 | CGGGTGTC | -0.00474
90 | GTTGTCTA | 0.114
91 | AAGTAATT | 0.181
92 | AATCCCGA | 0.26
93 | GTTATACA | 0.181
94 | CCATAAAC | -0.114
95 | TAATACAA | 0.232
96 | ATACTAAC | 0.166
97 | GTAGATAC | 0.0747
98 | AGGATCGC | -0.0224
99 | AACAAGTT | 0.0368
100 | CTCTGGAC | 0.0765

Row | Sequence | PBM E-score
101 | CACGGAGG | -0.173
102 | ACAATAAA | 0.162
103 | CTTACATC | 0.213
104 | AGACAATG | -0.00251
105 | CTCAACAA | 0.197
106 | CGAACGCG | 0.00852
107 | TCGGAACA | 0.29
108 | CCGGTACA | -0.00292
109 | AATACTGG | 0.129
110 | ACGATTGC | 0.153
111 | ATACAATA | 0.278
112 | GTGACTAA | 0.123
113 | CGGGCCCC | -0.12
114 | ATTTATTA | 0.306
115 | ATTACAAT | 0.153
116 | AAATGGTA | 0.268
117 | GACTCGTA | -0.2
118 | CGCATCGA | 0.182
119 | CAATTCCA | 0.0576
120 | AAGCAGAA | 0.261
121 | CAGTATAA | 0.284
122 | CCACCGGA | 0.0953
123 | ACCCACAT | 0.0905
124 | AGATATGC | 0.0698
125 | ACCGGTAC | -0.217

Row | Sequence | PBM E-score
126 | ACAATTAT | 0.205
127 | AAATATTA | 0.315
128 | GCCAATTA | 0.155
129 | ACAGCTTG | 0.11
130 | GTACCATA | -0.04
131 | CGGAATCA | 0.27
132 | ATTAAATG | 0.245
133 | ATTATTCG | 0.288
134 | ACTATATA | 0.309
135 | ATTGATTG | 0.186
136 | ACTCATCT | 0.156
137 | ACATAAGC | 0.437
138 | GCGAATTA | 0.266
139 | CTGCAAAC | -0.149
140 | ATATTAAG | 0.122
141 | CAAGGTGA | -0.0314
142 | AAATTAGG | 0.102
143 | AGACCCAG | -0.097
144 | CGTAACCA | 0.192
145 | CTGACTTA | 0.298
146 | AGGAACGA | -0.244
147 | ATATTTTA | 0.201
148 | GATTACGA | 0.434
149 | ATTTGTAA | 0.326
150 | TATGTCAA | 0.294

Row | Sequence | PBM E-score
151 | AAATTAGA | 0.206
152 | CGTAAGGC | -0.0166
153 | CAACGGAA | 0.103
154 | ACCATTGC | 0.0233
155 | ATCAATTG | 0.232
156 | ATTGAATC | -0.0743
157 | AGATTCTC | 0.0336
158 | ATGAATAG | 0.148
159 | GTAGTCAC | -0.185
160 | CGCCAAAC | -0.072
161 | AATGATTC | 0.161
162 | ATTATCCG | 0.289
163 | CTGATCGA | -0.179
164 | CGAGTTCA | -0.0225
165 | ATTATACC | 0.187
166 | TATGCTCA | 0.132
167 | CTATAACA | -0.122
168 | AAGATTAC | 0.255
169 | AGCTCATG | -0.0196
170 | AGTAAGCA | 0.283
171 | ATGATTTA | 0.268
172 | GATCGTAA | 0.116
173 | CGCCCCAC | 0.131
174 | CGGTAATC | -0.0552

— the supplement of paper PMC3334620
